Experimental data from PubChem BioAssay (EPA / NIEHS).
Active and inactive are the calls of the source. The calls were made as follows: active = hit-call score of the fitted dose curve at least 0.9, where 1 is the maximum; inactive = score below 0.9.

Key:
[1] = ATG_CRE_CIS: Attagene CIS-FACTORIAL HepG2 Assay for human cAMP Responsive Element (CRE) binding protein 3 (AID 2282926); conditions: HepG2 CRE cis-reporter, Attagene multiplexed mRNA; actives raise or lower the signal
Method in brief: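 Assay format: transient reporter transfection of HepG2, 24 h treatment, total RNA isolation with DNase I step. Reporter abundance read by fluorescence after PCR and capillary separation; DMSO-normalised gain or loss fitting.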

[2] = biological target: CCAAT/enhancer-binding protein beta (Homo sapiens) (UniProt P17676); assay: ATG_C_EBP_CIS: Attagene CIS-FACTORIAL HepG2 Assay for human CCAAT/Enhancer Binding Protein (C/EBP) beta (AID 2282927); conditions: HepG2 Attagene cis-factorial transcription factor reporter; actives raise or lower the signal
Sequence of CCAAT/enhancer-binding protein beta (Homo sapiens) (P17676 whole entry, looked up): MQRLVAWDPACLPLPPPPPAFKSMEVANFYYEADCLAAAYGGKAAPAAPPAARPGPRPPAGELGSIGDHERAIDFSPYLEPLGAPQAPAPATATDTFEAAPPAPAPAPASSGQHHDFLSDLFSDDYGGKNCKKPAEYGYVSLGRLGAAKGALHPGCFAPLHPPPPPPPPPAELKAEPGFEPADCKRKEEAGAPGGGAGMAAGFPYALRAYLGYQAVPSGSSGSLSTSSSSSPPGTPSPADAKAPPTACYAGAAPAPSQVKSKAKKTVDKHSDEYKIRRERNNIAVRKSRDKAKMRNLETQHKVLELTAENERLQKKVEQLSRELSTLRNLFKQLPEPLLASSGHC
Method in brief: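 Following a 24 h incubation with test chemical, transfected HepG2 cells yielded RNA whose reporter transcripts were quantified by RT-PCR and fluorescent capillary electrophoresis, with DMSO serving as baseline for bidirectional fitting.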

[3] = ATG_CMV_CIS: Attagene CIS-FACTORIAL HepG2 Assay for human CMV (Internal Marker) (AID 2282928); conditions: HepG2 CMV promoter reporter, transcription factor profiling; actives raise or lower the signal;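 also: endpoint acts as a background internal control marker rather than a target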
Method in brief: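 Fluorescence intensity of RT-PCR-derived reporter fragments, resolved by capillary electrophoresis, gives the signal. HepG2 liver cells bearing transfected cis-element reporters were treated 24 h; activity in either direction was fit relative to DMSO-treated controls.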

[4] = ATG_DR4_LXR_CIS: Attagene CIS-FACTORIAL HepG2 Assay for human Liver X Receptor (LXR), DR4 submotif (AID 2282929); conditions: HepG2 Attagene DR4 cis-reporter, mRNA transcription; actives raise or lower the signal
Method in brief: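 HepG2, transient MRTU transfection, cis-element (DR4) promoter; 24 h compound exposure; total RNA → oligo(dT) RT → PCR → 6-FAM primer extension → HpaI cut → CE. Gain/loss vs DMSO, bidirectional fit.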

[5] = biological target: Aryl hydrocarbon receptor (Homo sapiens) (UniProt P35869); assay: ATG_Ahr_CIS: Attagene CIS-FACTORIAL HepG2 Assay for human Aryl Hydrocarbon Receptor (Ahr) (AID 2282930); conditions: HepG2 AhR cis-factorial reporter transcription; actives raise or lower the signal
Sequence of Aryl hydrocarbon receptor (Homo sapiens) (P35869 whole entry, looked up): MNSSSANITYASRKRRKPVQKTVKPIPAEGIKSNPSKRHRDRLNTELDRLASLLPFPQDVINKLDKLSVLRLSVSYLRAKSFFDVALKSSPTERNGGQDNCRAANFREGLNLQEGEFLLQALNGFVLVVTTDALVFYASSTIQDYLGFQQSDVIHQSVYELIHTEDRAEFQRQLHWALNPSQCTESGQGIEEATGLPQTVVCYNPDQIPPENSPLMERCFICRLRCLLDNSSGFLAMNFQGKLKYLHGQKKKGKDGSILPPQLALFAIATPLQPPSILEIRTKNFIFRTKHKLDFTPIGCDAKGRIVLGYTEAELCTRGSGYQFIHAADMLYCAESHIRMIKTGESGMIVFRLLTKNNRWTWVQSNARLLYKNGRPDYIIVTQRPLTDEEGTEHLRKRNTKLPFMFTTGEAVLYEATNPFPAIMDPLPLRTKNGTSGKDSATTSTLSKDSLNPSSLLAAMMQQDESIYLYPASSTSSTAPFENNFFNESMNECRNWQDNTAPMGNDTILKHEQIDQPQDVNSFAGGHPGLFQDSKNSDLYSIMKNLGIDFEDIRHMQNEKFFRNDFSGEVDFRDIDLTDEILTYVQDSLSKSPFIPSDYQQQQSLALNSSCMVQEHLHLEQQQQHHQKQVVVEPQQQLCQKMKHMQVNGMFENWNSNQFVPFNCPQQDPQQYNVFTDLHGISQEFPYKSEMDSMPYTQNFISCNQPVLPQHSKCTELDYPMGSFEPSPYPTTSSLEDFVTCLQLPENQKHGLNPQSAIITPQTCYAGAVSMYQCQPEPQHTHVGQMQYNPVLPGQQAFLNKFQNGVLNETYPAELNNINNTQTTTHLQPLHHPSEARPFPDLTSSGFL
Method in brief: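 Values derive from bidirectional fitting against DMSO negative control. Underlying signal: cis-element reporter mRNA in transiently transfected HepG2, harvested 24 h post-dose and measured by RT-PCR plus capillary electrophoresis.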

[6] = ATG_AP_1_CIS: Attagene CIS-FACTORIAL HepG2 Assay for human Activator Protein 1 (AP-1) (AID 2282931); conditions: HepG2 Attagene cis-factorial AP-1 reporter mRNA; actives raise or lower the signal
Method in brief: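 Transient MRTU transfection of HepG2 → 24 h chemical treatment → RNA isolation, RT-PCR, 6-FAM labelling, HpaI digest → capillary electrophoresis. Fit: bidirectional, DMSO negative control.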

[7] = ATG_AP_2_CIS: Attagene CIS-FACTORIAL HepG2 Assay for human Activator Protein 2 (AP-2) (AID 2282932); conditions: HepG2 AP-2 cis-reporter, Attagene transcription factor profiling; actives raise or lower the signal
Method in brief: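 Cells (HepG2) transfected with promoter-driven reporter constructs, treated 24 h. Total RNA reverse-transcribed, reporter cDNA PCR-amplified, FAM-labelled by primer extension, digested, resolved by capillary electrophoresis. Activity fitted both directions versus DMSO.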

[8] = ATG_BRE_CIS: Attagene CIS-FACTORIAL HepG2 Assay for human Bone Morphogenetic Protein (BMP) Response Element (BRE) (AID 2282933); conditions: HepG2 BMP response element reporter, Attagene transcription factor profiling; actives raise or lower the signal
Method in brief: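 After a 24 h chemical treatment, transiently transfected HepG2 cells were lysed for RNA; reporter transcripts were quantified by fluorescent RT-PCR and capillary electrophoresis, normalised to DMSO.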

[9] = biological target: Retinoic acid receptor alpha (Homo sapiens) (UniProt P10276); assay: ATG_DR5_RAR_CIS: Attagene CIS-FACTORIAL HepG2 Assay for human Retinoic Acid Receptor Alpha (RARE), DR5 submotif (AID 2282934); conditions: HepG2 Attagene cis-factorial RARE DR5 reporter, mRNA; actives raise or lower the signal;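 as to AC50: reporter responds to endogenous RAR alpha beta and gamma in HepG2 not RARA alone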
Sequence of Retinoic acid receptor alpha (Homo sapiens) (P10276 whole entry, looked up): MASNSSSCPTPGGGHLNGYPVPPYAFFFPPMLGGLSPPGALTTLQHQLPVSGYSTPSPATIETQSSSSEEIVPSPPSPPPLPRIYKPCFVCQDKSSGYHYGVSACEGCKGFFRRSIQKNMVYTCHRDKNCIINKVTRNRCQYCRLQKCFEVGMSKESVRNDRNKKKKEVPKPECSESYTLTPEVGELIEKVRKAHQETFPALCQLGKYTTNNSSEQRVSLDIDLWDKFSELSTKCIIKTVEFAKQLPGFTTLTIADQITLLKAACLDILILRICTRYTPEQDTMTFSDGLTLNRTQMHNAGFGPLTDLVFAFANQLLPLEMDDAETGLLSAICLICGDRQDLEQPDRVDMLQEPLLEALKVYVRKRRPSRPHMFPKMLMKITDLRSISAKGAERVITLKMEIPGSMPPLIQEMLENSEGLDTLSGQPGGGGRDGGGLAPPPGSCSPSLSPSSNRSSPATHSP
Method in brief: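 Endpoint fitted in both directions relative to DMSO as negative control. It reflects DR5 cis-element reporter mRNA induction in transiently transfected HepG2 cells, measured 24 h after dosing through RT-PCR and fluorescent capillary electrophoresis.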

[10] = biological target: Transcription factor E2F1 (Homo sapiens) (UniProt Q01094); assay: ATG_E2F_CIS: Attagene CIS-FACTORIAL HepG2 Assay for human E2F Transcription Factor 1 (AID 2282935); conditions: HepG2 Attagene cis-reporter, E2F reporter RNA transcripts; actives raise or lower the signal
Sequence of Transcription factor E2F1 (Homo sapiens) (Q01094 whole entry, looked up): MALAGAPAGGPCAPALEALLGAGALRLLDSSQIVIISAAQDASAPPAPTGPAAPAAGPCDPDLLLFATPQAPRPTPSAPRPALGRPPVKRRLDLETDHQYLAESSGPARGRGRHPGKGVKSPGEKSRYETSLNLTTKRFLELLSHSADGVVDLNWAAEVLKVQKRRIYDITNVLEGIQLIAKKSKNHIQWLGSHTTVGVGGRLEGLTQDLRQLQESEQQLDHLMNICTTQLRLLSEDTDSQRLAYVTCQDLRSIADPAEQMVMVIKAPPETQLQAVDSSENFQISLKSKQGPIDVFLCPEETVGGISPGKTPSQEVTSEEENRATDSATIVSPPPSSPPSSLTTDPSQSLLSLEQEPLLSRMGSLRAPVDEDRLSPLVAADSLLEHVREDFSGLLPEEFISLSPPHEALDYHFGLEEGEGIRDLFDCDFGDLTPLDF
Method in brief: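 First, HepG2 cells were transfected with reporter transcription units. Next, they were dosed for 24 h. Then RNA was isolated, converted to cDNA, PCR-amplified, FAM-labeled, HpaI-digested and analyzed by capillary electrophoresis.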

[11] = ATG_E_Box_CIS: Attagene CIS-FACTORIAL HepG2 Assay for human Enhancer Box (E-box) (AID 2282936); conditions: HepG2 E-box cis-reporter transcription, actives raise or lower the signal
Method in brief: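 Endogenous transcription factor activity was sensed in human HepG2 liver cells through transfected cis-promoter reporter units. After 24 h of dosing, total RNA was reverse-transcribed and reporter cDNA resolved by capillary electrophoresis.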

[12] = ATG_M_61_CIS: Attagene CIS-FACTORIAL HepG2 Assay for M61 Transcription Factor (Internal Marker) (AID 2282937); conditions: HepG2 Attagene CIS-FACTORIAL M61 internal marker reporter; actives raise or lower the signal
Method in brief: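 Human liver HepG2, transient MRTU transfection (cis promoter elements), 24 h compound. Total RNA → oligo(dT) RT → PCR → FAM label → HpaI → CE. Internal background marker; bidirectional fitting, DMSO = baseline.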

[13] = ATG_EGR_CIS: Attagene CIS-FACTORIAL HepG2 Assay for human Early Growth Response 1 (EGR1) (AID 2282938); conditions: HepG2 Attagene CIS-FACTORIAL EGR reporter mRNA; actives raise or lower the signal
Method in brief: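 Transient transfection of human HepG2 with multiple cis-regulated reporter units, chemical exposure 24 h, total RNA isolated. Reverse transcription, PCR, fluorescent labelling and capillary electrophoresis quantify reporter transcripts; activity fitted bidirectionally against DMSO.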

[14] = ATG_M_19_CIS: Attagene CIS-FACTORIAL HepG2 Assay for M19 Transcription Factor (Internal Marker) (AID 2282939); conditions: HepG2 Attagene CIS-FACTORIAL M19 internal marker reporter; actives raise or lower the signal
Method in brief: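 In this multiplexed cell assay, transiently transfected HepG2 reporter units report endogenous transcription-factor activity; after 24 hours of treatment, labelled reporter cDNA fragments are quantified by capillary electrophoresis and fitted bidirectionally against DMSO.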

[15] = ATG_Ets_CIS: Attagene CIS-FACTORIAL HepG2 Assay for human Erythroblast Transformation Specific (ETS) (AID 2282941); conditions: HepG2 ETS cis-reporter transcription, actives raise or lower the signal
Method in brief: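 Multiplexed reporter transcript profiling: HepG2, 24 h treatment, total RNA to cDNA, PCR, 6-FAM labelling, HpaI cut, capillary electrophoresis. Gain- or loss-of-signal fitted against DMSO.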

[16] = biological target: Hepatocyte nuclear factor 3-beta (Homo sapiens) (UniProt Q9Y261); assay: ATG_FoxA2_CIS: Attagene CIS-FACTORIAL HepG2 Assay for human Forkhead box A2 (FOXA2) (AID 2282942); conditions: HepG2 cis-reporter transcription factor activity, 24 h; actives raise or lower the signal
Sequence of Hepatocyte nuclear factor 3-beta (Homo sapiens) (Q9Y261 whole entry, looked up): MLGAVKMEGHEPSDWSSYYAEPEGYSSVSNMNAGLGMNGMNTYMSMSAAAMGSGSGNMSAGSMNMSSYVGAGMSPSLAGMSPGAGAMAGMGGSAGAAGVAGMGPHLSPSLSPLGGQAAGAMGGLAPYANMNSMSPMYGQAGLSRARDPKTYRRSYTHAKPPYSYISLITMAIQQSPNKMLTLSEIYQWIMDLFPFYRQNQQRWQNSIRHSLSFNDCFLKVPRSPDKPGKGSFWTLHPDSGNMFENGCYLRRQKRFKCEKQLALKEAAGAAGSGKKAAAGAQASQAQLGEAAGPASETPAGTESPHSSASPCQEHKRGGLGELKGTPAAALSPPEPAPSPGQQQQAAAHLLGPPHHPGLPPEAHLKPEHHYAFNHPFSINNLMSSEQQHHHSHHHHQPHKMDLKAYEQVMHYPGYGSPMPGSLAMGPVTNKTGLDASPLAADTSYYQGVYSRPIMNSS
Method in brief: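 Transient MRTU transfection of HepG2 liver cells; 24 h treatment; total RNA → oligo(dT) RT → PCR → FAM primer extension → HpaI cut → CE. Bidirectional fit vs DMSO.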

[17] = ATG_FoxO_CIS: Attagene CIS-FACTORIAL HepG2 Assay for human Forkhead box O (FoxO) (AID 2282943); conditions: HepG2 Attagene cis-reporter, FoxO element, mRNA; actives raise or lower the signal
Method in brief: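 Values reflect reporter mRNA induction or loss in HepG2 cells 24 h post-dosing, fitted bidirectionally with DMSO as negative control and baseline. Detection used RT-PCR and fluorescence capillary electrophoresis.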

[18] = ATG_GATA_CIS: Attagene CIS-FACTORIAL HepG2 Assay for human GATA Binding Protein (AID 2282944); conditions: HepG2 GATA cis-element reporter, Attagene multiplex mRNA; actives raise or lower the signal
Method in brief: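 Measures endogenous transcription factor-driven reporter mRNA in HepG2 cells transiently carrying cis-regulated constructs. 24 h dosing; RNA via oligo(dT) reverse transcription, PCR, HpaI digestion, capillary electrophoresis; fitted relative to DMSO.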

[19] = ATG_GLI_CIS: Attagene CIS-FACTORIAL HepG2 Assay for human Zinc Finger Protein GLI1 (AID 2282945); conditions: HepG2, Attagene cis-factorial reporter mRNA, GLI element; actives raise or lower the signal
Method in brief: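 HepG2 cells transiently transfected with cis-promoter multiplexed reporter units report endogenous transcription factor activity. After 24 h chemical exposure, reporter mRNA was quantified by RT-PCR, 6-FAM labelling, HpaI digestion and capillary electrophoresis, with bidirectional fitting against DMSO.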

[20] = ATG_ERE_CIS: Attagene CIS-FACTORIAL HepG2 Assay for Estrogen Response Element (ERE) (AID 2282940); conditions: HepG2 ERE cis-reporter, Attagene RNA transcript; actives raise or lower the signal
Method in brief: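 Measuring endogenous transcription factor output, the assay doses transfected HepG2 cells for 24 hours and quantifies reporter transcripts by fluorescent RT-PCR and capillary electrophoresis, with DMSO as baseline.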

Measured: AC50

Nc1ccc(Oc2ccc(N)cc2)cc1
not listed: [20]
inactive: all other assays above

CC(C)COC(=O)c1ccccc1C(=O)OCC(C)C
active: [1] 59.3 µM | [3] 67.5 µM | [4] 73 µM | [6] 70.3 µM | [8] 110 µM | [11] 100 µM | [13] 73.4 µM | [20] 39.6 µM
inactive: all other assays above

O=Cc1ccco1
not listed: [20]
inactive: all other assays above

O=C1CCCO1
not listed: [20]
inactive: all other assays above

CNC(=O)Oc1cccc2c1OC(C)(C)C2
active: [5] 65.6 µM
inactive: all other assays above

O=C(Nc1ccccc1)c1ccccc1I
active: [4] 157 µM | [20] 30.3 µM
inactive: all other assays above

Nc1ccc(Cc2ccc(N)cc2)cc1
not listed: [20]
inactive: all other assays above

O=[N+]([O-])C(Br)(CO)CO
active: [1] 170 µM | [2] 156 µM | [6] 25.2 µM | [9] 153 µM | [13] 100 µM | [19] 169 µM
inactive: all other assays above

CCN(CC)N=O
not listed: [20]
inactive: all other assays above

OCCOCCO
active: [6] 0.00963 µM
inactive: all other assays above

O=P(OCCCl)(OCCCl)OCCCl
not listed: [20]
inactive: all other assays above

CC(C)(O)c1cnn2c(-c3ccc(F)c(-c4c(F)cccc4C#N)c3)cnc2n1
active: [1] 40 µM | [4] 27.5 µM | [6] 67.1 µM | [13] 2.13 µM
not listed: [20]
inactive: all other assays above
